The list is not random: actives were taken first. Their share in the collection is about 12%.
G9a block: inhibitors of human histone lysine methyltransferase G9a | AID 504332 | Q96KQ7 | Potency, µM (titrated, usually from 102 µM), without a hit: top-dose activity, negative = inhibition, actives largely listed as inhibitors | G9a H3K9 monomethylation, AlphaScreen, 2 h | 350,000 compounds, 8.8% hits; note: % is set by controls: 0 for no effect and ±100 for the full control effect; nearly all actives have a fitted effect of over 75% in size
Target sequence (Q96KQ7 913-1193 limits assumed): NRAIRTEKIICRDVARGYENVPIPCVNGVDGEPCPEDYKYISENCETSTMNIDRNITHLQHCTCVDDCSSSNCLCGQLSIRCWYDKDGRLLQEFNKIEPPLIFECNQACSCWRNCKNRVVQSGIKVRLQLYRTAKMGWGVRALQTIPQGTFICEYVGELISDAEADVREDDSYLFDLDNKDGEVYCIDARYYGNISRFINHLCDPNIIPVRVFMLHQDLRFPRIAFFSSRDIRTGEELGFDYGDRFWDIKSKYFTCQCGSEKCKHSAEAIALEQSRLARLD
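Step 1: enzyme (final 20 nM) with compound, 15 min RT. Step 2: substrate peptide 500 nM and SAM 20 uM, 2 h RT. Step 3: anti-H3K9me1 antibody and AlphaScreen beads, 10 min, then plate read.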
BAZ2B block: inhibitors of human BAZ2B bromodomain. AlphaScreen BAZ2B-H3K14Ac peptide displacement. Q9UIF8. 360,000 compounds, 4.4% hits. Potency, µM (highest dose often 114 µM), for the others: at the top dose activity change, negative = inhibition, usual class: inhibitors. AID 504333; note: % is set by controls: 0 for no effect and ±100 for the full control effect; nearly all actives have a fitted effect of over 60% in size
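Inhibition is scored as reduced AlphaScreen emission. The BAZ2B/b-H3(5-23)K14Ac complex (50 nM each) in PBS pH 7.4, 0.01% Tween-20 meets compound (up to 110 uM) for 30 min at RT before bead addition.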
Sfp PPTase inh: blocks B. subtilis Sfp PPTase activity. Q9F4F7. Biochemical Sfp PPTase activity, qHTS. Potency, µM, without a hit: largest response in the series, negative = inhibition, usual class: inhibitors. 310,000 compounds, 3.5% hits;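 note: the enzyme is Sfp with the accession as filed and its product quenches rhodamine fluorescence; 0% = enzyme reaction without inhibitor and -100% = no enzyme wells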
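Reaction rates are the 30-min fluorescence difference (ex 525, em 598 nm) in wells containing 15 nM Sfp, 5 uM rhodamine-CoA and 12.5 uM BHQ-2-YbbR at pH 7.6 with 10 mM MgCl2.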
JMJD2A Tudor inh: inhibitors of human JMJD2A Tudor domain; O75164; AlphaScreen JMJD2A-Tudor / H3K4me3 peptide binding; Potency, µM (titrated, usually from 114 µM), for the others: at the top dose activity change, negative = inhibition, usual class: inhibitors; 390,000 compounds, 4.4% hits; AID 504339; note: % is set by controls: 0 for no effect and ±100 for the full control effect; nearly all actives have a fitted effect of over 50% in size
L3MBTL1 block: L3MBTL1 (human) inhibition; Q9Y468; AlphaScreen L3MBTL1–H3K9me1 peptide binding; Potency, µM (highest dose often 57.1 µM), inactives show top-dose activity, negative = inhibition, most hits filed as inhibitors; 230,000 compounds, 0.66% hits; note: % is set by controls: 0 for no effect and ±100 for the full control effect; nearly all actives have a fitted effect of over 60% in size
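Displacement of a biotinylated histone H3(1-15) peptide monomethylated at Lys9 (75 nM) from L3MBTL1 (50 nM) was measured by AlphaScreen after a 30 min room-temperature compound incubation; cefsulodin titration served as intraplate control.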
HP1b chromo inh: inhibitors of HP1-beta chromodomain binding to methylated histone tails | P83916 | Potency, µM (top dose mostly 114 µM), for the others: top-dose activity change, negative = inhibition, actives largely listed as inhibitors | 390,000 compounds, 0.56% hits | AlphaScreen HP1-beta / biotin-H3K9me3 peptide binding; note: nearly all actives have a fitted effect of over 70% in size
Target sequence (P83916 whole entry, looked up): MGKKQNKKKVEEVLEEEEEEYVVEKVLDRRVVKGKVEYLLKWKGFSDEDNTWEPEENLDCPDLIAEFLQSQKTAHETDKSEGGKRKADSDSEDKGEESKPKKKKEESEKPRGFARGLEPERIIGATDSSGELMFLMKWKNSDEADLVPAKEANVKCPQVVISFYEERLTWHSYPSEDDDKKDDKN
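Compound inhibition of the preformed complex between 50 nM HP1-beta and 50 nM biotinylated H3K9me3 peptide was read by AlphaScreen. Buffer was PBS pH 7.4 with 0.01% Tween-20. Incubations ran 30 min at room temperature, with 10 ug/mL donor/acceptor beads.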
Active calls of the source: *; ? = inconclusive; nt = no result shown; [ ] = another dose, or the depositor's remark. Calls come from the whole dose curve; as a rule, active = well fitted curve in the direction sought with a large enough effect; inconclusive = small, poorly fitted or top-dose-only effect, or another doubt; inactive = no such curve, though single readings can be large; an effect the other way counts as inactive or inconclusive. Potency is the fitted concentration of half-maximal effect.

SMILES | G9a block | BAZ2B block | Sfp PPTase inh | JMJD2A Tudor inh | L3MBTL1 block | HP1b chromo inh
Fc1ccc(Br)cc1C1C=C(c2ccc(Br)cc2)Nc2ncnn21 (stereo unspecified) | 23%[12.7 µM] | -7% | -3% | -28% | nt | 28%
CCCn1c(NCc2ccccn2)nc2ccccc21 | 5.6µM* | 56µM* | ? | 20µM* | -15% | 12%
S=C(Nc1cccc2ccccc12)Nc1cccc2ccccc12 | nt | nt | nt | -26% | nt | -23%
CC(C)(C)c1ccc(C(=O)NCCCn2ccnc2)cc1 | nt | 2% | 6% | -16% | -4% | 63%
Cc1ccc(C)c(NC(=O)Cn2c(=O)nc(-c3ccccc3)c3ccccc32)c1 | 27%[59 µM] | -13% | nt | -16% | nt | 4%
CCOC(=O)C1CCN(C(=O)CNC(=O)c2nn(-c3ccc(OC)cc3)c(=O)c3ccccc23)CC1 | 18% | 11% | -2% | -4% | nt | 10%
CSCCC(NS(=O)(=O)c1ccc2c(c1)oc(=O)n2C)C(=O)Nc1ccc(Cl)cc1 (stereo unspecified) | 0%[59 µM] | ? | nt | -23% | nt | 5%
O=C(c1ccncc1)N(c1ccc2oc3c(c2c1)CCCC3)S(=O)(=O)c1ccc(F)cc1 | 79µM* | ? | 3% | -24% | -13% | 4%
CCOC(=O)CCc1c(C)n[nH]c1C | -28% | -18% | 13% | -18% | nt | 27%
O=Nc1c(O)n(Cc2ccc(Cl)cc2)c2ccccc12 | -1%[59 µM] | ? | ? | -30% | -7% | 2%
c1ccc2c(c1)C(=Nn1cnnc1)c1ccccc1-2 | 9%[12.7 µM] | -5% | 9% | -7% | 15%[11.4 µM] | 3%
CC(=O)Nc1cc(OC(C)=O)c2nonc2c1OC(C)=O | ? | ? | 40µM* | -19% | 2.5µM* | 30%
CCOc1ccc(OCCSc2nc3ccccc3[nH]2)cc1 | -11%[59 µM] | -20% | 9% | -15% | 10%[11.4 µM] | 13%
CCc1ccccc1NC1Nc2cc(C)nn2S1 (stereo unspecified) | 1.6µM* | -26% | 17% | ? | nt | 17%
CCOCCCNC(=O)c1cc(Sc2cccc(Cl)c2)nc2ccccc12 | 8%[59 µM] | 35% | nt | 9% | nt | 45%
CC(Sc1nnc(-c2ccc(O)cc2)o1)C(=O)Nc1cccc2ccccc12 (stereo unspecified) | 13µM* | -30% | -12% | -19%[57.1 µM] | nt | -4%
Cc1cccc(-c2nc(Cn3c(=O)cc(-c4ccccc4)c4c(C)nn(C)c43)c(C)o2)c1 | -9%[59 µM] | ? | nt | -21% | nt | 22%
COc1cccc(NC(=O)c2ccc3c(O)c(S(=O)(=O)c4ccccc4)c(=O)[nH]c3c2)c1 | 14%[59 µM] | -9% | 24% | 45µM* | nt | -16%
COc1cccc(-n2c(SCc3cc(=O)oc4cc(O)c(O)cc34)nc3ccccc3c2=O)c1 | ? | 35µM* | -16% | 40µM* | 32µM* | ?
COc1ccc(C(=O)C[N+]2(C)CCOCC2)cc1 | 13µM* | ? | -7% | 22µM* | nt | 26%
Cc1ccc(/C(O)=C2/C(=O)C(=O)N(c3ccccn3)C2c2ccc(F)cc2)cc1 (stereo unspecified) | 40µM* | -31% | ? | -11% | 1% | 6%
COc1ccccc1-c1cn(-c2ccccc2)c(=S)[nH]1 | 12% | -28% | ? | -34% | nt | 30%
CCCCN(C)c1ncnc2c1cnn2-c1cccc(Cl)c1 | 85%[59 µM] | 129% | nt | 35% | nt | 155%
Cc1c(Cc2ccccc2)c(=O)oc2c(O)c(O)ccc12 | 4µM* | 40µM* | -22% | 45µM* | -11% | ?
COc1ccc(-n2c(SCC(=O)Nc3ccc(Br)cc3)nc(O)cc2=O)cc1 | 13% | -2% | 12% | -18% | nt | 4%
